Screening results from PubChem BioAssay.
hcDAF-12 act: H. contortus DAF-12 nuclear receptor activators, primary screen, cell-based, luminescence, HEK293, lit1-tk-luc reporter; HEK293 hcDAF-12 lit1-tk-luc reporter; 0% DMSO, 100% Δ7-dafachronic acid; activation, % at 6.8 µM; 1.4% of 370,000 active; AID 652067, 2013;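 active means activation above the mean of all tested compounds plus 3 SD, cut at about 5.5% in these data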
ssDAF-12 act: S. stercoralis DAF-12 nuclear receptor activators, primary screen, cell-based, luminescence, HEK293, GRIP1 co-expression, lit1-tk-luc. Nuclear hormone receptor DAF-12 (Strongyloides stercoralis). HEK293 ssDAF-12/GRIP1 lit1-tk-luc reporter; % of 3 µM dafachronic acid response. activation, % at 6.8 µM. 1% of 370,000 active. AID 652126, 2013;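 active means activation above the mean over all tested compounds plus 3 SD, cut at about 0.9% in these data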
hgDAF-12 ag: H. glycines DAF-12 receptor agonists, primary screen, cell-based, luminescence, HEK293, GAL4 fusion, UAS-luciferase; AID 687014, 2013; activation, % at 6.8 µM; Nuclear hormone receptor DAF-12 (Heterodera glycines), GAL4 fusion; 1.8% of 370,000 active; HEK293 GAL4-hgDAF12 UAS-luciferase reporter, agonist luminescence; normalized to butyrate control;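 active means activation above a cutoff set at the mean of all screened compounds plus 3 SD, cut at about 10% in these data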
SMARCA2 activ: SMARCA2 (BRM) function activators, primary screen, cell-based, luminescence, high throughput; AID 652017, 2013; MG213 cells, MMTV-luciferase reporter, dexamethasone, overnight; activation, % at 9.1 µM; 1% of 370,000 active; in the data active means activation above about 7.8%
DAX1 inh-1: DAX1 (NR0B1) inhibitors on StAR promoter, primary screen, cell-based, luminescence, SF-1 (NR5A1), full-length DAX-1 | AID 652010, 2013 | inhibition, % at 6.8 µM | HEK293T StAR-luciferase reporter, SF-1/DAX-1 repression relief | 1.1% of 370,000 active;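 active means inhibition above the mean over all tested compounds plus 3 SD, cut at about 3.6% in these data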;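 further: higher inhibition means more luminescence from relief of DAX-1 repression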
DAX1 inh-2: DAX1 (NR0B1) inhibitors, primary screen, cell-based, HEK293, Gal4-DAX1, luciferase luminescence. Nuclear receptor subfamily 0 group B member 1 (Homo sapiens), P51843. HEK293 Gal4-DAX1 luciferase reporter. inhibition, % at 6.75 µM. 0.99% of 340,000 active. AID 504766, 2011;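 active means inhibition above the mean over all tested compounds plus 3 SD, cut at about 4.2% in these data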;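 further: inhibition shows as a rise in luminescence from relieved DAX1 repression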
Target sequence (P51843 207-470 limits assumed): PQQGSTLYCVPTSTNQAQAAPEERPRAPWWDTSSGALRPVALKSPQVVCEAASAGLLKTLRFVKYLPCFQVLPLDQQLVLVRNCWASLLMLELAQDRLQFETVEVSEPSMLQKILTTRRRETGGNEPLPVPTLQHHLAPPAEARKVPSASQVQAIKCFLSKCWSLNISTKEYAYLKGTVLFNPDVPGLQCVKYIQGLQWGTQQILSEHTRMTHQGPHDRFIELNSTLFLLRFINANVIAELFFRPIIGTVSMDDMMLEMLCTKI
SMARCA2 act conf: SMARCA2 (BRM) function activators, confirmation, cell-based, luminescence, triplicate | shares compounds with SMARCA2 activ | 30% of 3,500 active | activation, % at 9.1 µM | MG213 cells, MMTV-luciferase with dexamethasone, overnight; MG213 cells expressing E1A, Rb sequestered; DMSO wells 0%, reference activator 100%;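 active means activation above its plate's cutoff, the mean activation of tested wells plus 3 SD, cut at about 7.9% in these data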
VP16 Luc act: GAL4-VP16 luciferase reporter activation, counter-screen for SMARCA2 (BRM) activator project, cell-based, pG5luc, luminescence, high throughput; shares compounds with SMARCA2 activ; HEK293 GAL4-VP16 pG5luc reporter; scaled: DMSO wells 0%, SAHA wells 100%; activation, % at 9.1 µM; 41% of 3,500 active; AID 686939, 2013;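 active means activation above the solvent-only control well mean plus 3 SD, averaged across control plates, cut at about 5.2% in these data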
Numbers stand for hits; . = inactive; / = no result shown. Only some compounds are listed: those with a hit (about 4.8% of all), similar ones and a draw of the others.

SMILES	hcDAF-12 act	ssDAF-12 act	hgDAF-12 ag	SMARCA2 activ	DAX1 inh-1	DAX1 inh-2	SMARCA2 act conf	VP16 Luc act
CCCNC(=O)C1(C)CCCN(C(=O)c2cccc(Cl)c2)C1 (configuration not stated)	.	.	.	9.3	.	/	.	.
Cc1cc(O)cc(=O)n1-c1ccc(Cl)c(C(F)(F)F)c1	.	.	.	.	.	/	/	/
CC(C)N(C(C)C)S(=O)(=O)c1ccc(NN)nc1	.	.	.	.	.	.	/	/
CC(=O)Nc1cc(-c2cccc(C(=O)NCCN(C)C)c2)cn2c(-c3cccc(C(F)(F)F)c3)cnc12	.	.	.	22	.	/	.	.
CC(NC(=O)CCSCc1ccccc1F)c1ccccc1 (configuration not stated)	.	.	.	12	.	.	.	.
CCC(c1ccccc1)c1nnc(NC(=O)c2ccco2)s1 (configuration not stated)	.	.	.	.	.	/	/	/
Cc1cccc(NC(=O)/C=C/c2cccs2)n1	6.2	.	13	12	.	.	8.2	7.9
CC(=O)c1ccc(-c2[nH]c3ccccc3c2CCN2C(=O)c3ccccc3C2=O)cc1	.	.	.	.	.	.	/	/
O=C(/C=C/c1ccco1)NC(=S)Nc1cccc(C(=O)O)c1	.	.	.	8.4	.	.	.	.
COC(=O)C[C@@H]1CC[C@H]2[C@@H](COc3ccc(NC(=O)c4ccc(Cl)cc4)cc3C(=O)N2C)O1	.	.	.	.	.	/	/	/
O=C(c1cc(F)ccc1F)N1CCC(Oc2cccnc2)CC1	.	.	.	.	.	/	/	/
Cc1ccccc1NC(=O)Nc1nc2ccc(S(C)(=O)=O)cc2s1	.	.	.	9.2	.	9.0	.	.
CC(=O)N/C(N)=N/c1nc2cc(C)ccc2o1	.	.	10.6	8.9	.	.	.	9.6
Cc1cccc(C(=O)OCC(=O)NCC2CCCO2)c1O (configuration not stated)	.	.	.	9.2	.	.	.	.
C=COC(=O)c1sc2nc(C)cc(C)c2c1N	.	.	.	9.3	.	.	11	.
Cc1ccccc1NC(=O)c1cccc(C(F)(F)F)c1	.	.	.	8.2	.	.	.	.
CCOC(=O)[C@]12CCCCC/C=C\1N(Cc1ccc(OC)cc1)C(=O)[C@H]2CC(=O)NCC12CC3CC(CC(C3)C1)C2	.	.	.	.	.	/	/	/
Cc1c(Cl)cccc1NC(CC(=O)c1ccccc1)C(=O)O (configuration not stated)	.	.	.	9.7	.	.	.	.
COCCN1Cc2cc(C(=O)OC)c3c(c2C1=O)c1cc(OC)ccc1n3S(C)(=O)=O	.	.	.	.	.	/	/	/
Cc1cc(Nc2cc(Cl)cc(Cl)c2)cc(=O)n1-c1cc(Cl)cc(Cl)c1	.	.	.	.	.	/	/	/
CCOC(=O)[C@]12CCCC=C1N(CCCOC)C(=O)[C@@H]2CC(=O)NCc1cccc(C(F)(F)F)c1	.	.	.	.	.	/	/	/
Cc1ccc(NC(=O)C2C(C(=O)O)C3C=CC2C32CC2)cc1 (configuration not stated)	.	.	.	9.8	.	.	.	.
O=C(Nc1ncccn1)c1ccc([N+](=O)[O-])o1	.	.	.	15	.	.	10	.
CCN(CC)CCN(C(=O)c1ccc(C(=O)c2ccccc2)cc1)c1nc2cc3c(cc2s1)OCO3	.	.	.	.	.	.	/	/
Nc1nc(Cl)cc(Nc2ccccc2Cl)n1	.	.	.	9.5	.	.	.	.
SMILES	hcDAF-12 act	ssDAF-12 act	hgDAF-12 ag	SMARCA2 activ	DAX1 inh-1	DAX1 inh-2	SMARCA2 act conf	VP16 Luc act
N#Cc1cc(C#N)c(N2CCN(c3ccccn3)CC2)nc1N	.	.	.	9.1	.	.	16	11
CC(COc1ccc(C(F)(F)F)cc1)CN1CCC(C(O)(c2ccccc2)c2ccccc2)CC1 (configuration not stated)	.	.	.	.	.	/	/	/
O=[N+]([O-])c1ccccc1N/N=C/c1cc2ccccc2nc1Cl	.	.	.	8.2	.	.	11	5.3
Cc1occc1C(=O)NNC(=S)Nc1ccccc1	.	.	11.8	9.3	.	.	.	6.8
Cc1occc1C(=O)NNC(=O)C1CC1	.	.	.	9.5	.	.	.	.
CCC[C@H]1[C@@H](NC(=O)c2cccnc2)CC[C@@]23CCCN2C(=O)CCC[C@@H]13	.	.	.	/	/	/	/	/
C=CCN1C(=O)[C@@H](CC(=O)NCCC(C)C)[C@]2(C(=O)OCC)CCCCC/C=C/12	.	.	.	.	.	/	/	/
NC(=O)C1CC(=O)N(c2ccc(OCc3c(F)cccc3Cl)cc2)C1 (configuration not stated)	.	.	.	.	.	.	/	/
COc1cc(C)ccc1OCc1cc(C(=O)N2CCCCCC2)no1	.	.	.	.	.	.	/	/
CCOc1cccc(C=NNC(=O)C(=O)Nc2cccc(C(F)(F)F)c2)c1O	.	.	.	.	.	/	/	/
CCCCCCCCN1C(=O)[C@@H](CC(=O)NCc2cccs2)C[C@@]2(C(=O)OC)C1=C[C@H](C1CCCC1)O[C@@H]2C	.	.	.	.	.	/	/	/
O=C(Cc1ccccc1)Nc1nc(-c2cccs2)cs1	.	.	.	11.5	.	.	.	6.4
COc1ccc(N2CCN(C(c3ccccc3)c3nnnn3C(C)(C)C)CC2)cc1 (configuration not stated)	.	.	.	.	.	/	/	/
CCN1Cc2nnn(Cc3ccccc3)c2-c2cc(F)ccc2S1(=O)=O	.	.	.	.	.	/	/	/
CCC(NC(=O)CN1CCN(c2cccc(OC)c2)CC1)c1ccccc1 (configuration not stated)	.	.	.	.	.	/	/	/
COc1ccc(-c2nc3ccccn3c2C=O)cc1	5.7	.	.	8.7	.	.	.	9.0
COc1ccc(CN2CCC(CNC(=O)NC3CCC(C)CC3)CC2)cc1 (configuration not stated)	.	.	.	.	.	/	/	/
COc1ccc2oc(C(=O)OCC(=O)N3CCC(C)CC3)c(C)c2c1	.	.	.	.	.	.	/	/
C=CCNC(=O)c1cc(-c2ccc3c(c2)OCO3)on1	.	.	.	9.1	.	.	8.2	10
